Assay results reported in PubChem BioAssay AID720542 (National Center for Advancing Translational Sciences (NCATS), 2013).
Among all 360,000 compounds or so, about 740 (0.21%) were called active. Roughly 2% stayed inconclusive and do not appear here. Many of the other results were omitted from the sample, so actives are more common in it than they were. Unmarked numbers belong to inactive results. The call rests on the fitted dose curve; in most records, active means well fitted inhibition curve with a large enough effect; inconclusive means small, poorly fitted or top-dose-only effect; inactive means no such curve, though single readings can be large or run the other way.

System: Plasmodium falciparum AMA1 (3D7) - RON2 peptide interaction
Assay: qHTS for Inhibitors of AMA1-RON; Towards Development of Antimalarial Drug Lead: Primary Screen; further: nearly all actives have a fitted effect of over 45% in size;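 on activity change, negative = inhibition: 0% = vehicle wells and -100% = peptide control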
Conditions: AlphaScreen AMA1-biotinylated RON2 peptide binding; series mostly up to 58.2 µM; activity change, negative = inhibition: at the top concentration
Source text: Plasmodium, the causative agent of malaria, is one of the world's deadliest parasitic diseases. Currently there is no vaccine available and there is widespread resistance to common anti-malarial drugs. This warrants novel, alternative approaches for developing improved therapy. During infection, one such essential interaction is between two parasite proteins, the apical membrane antigen1 (AMA1) that is translocated onto the merozoite surface and the rhoptry neck protein 2 (RON2), which is transferred to the red blood cells (RBC) membrane during invasion (Besteiro et.al., 2009). Recently, the Miller lab has shown that the interaction between AMA1 and RON2 is essential for junction formation of the parasite with the host cell (Srinivasan et.al., 2011). The binding of the RON2 peptide to the hydrophobic pocket in AMA triggers the formation of the moving junction which provides a firm anchor for the parasite to pull itself into the RBC using its actin-myosin motor; an irreversible step that commits the parasite for invasion. Only one AMA1 and RON2 genes exists in Plasmodium and there are no alternate pathways. Moreover, the region corresponding to RON2 peptide is conserved in all P. falciparum isolates for which sequences are available. The key residues in the AMA1 hydrophobic pocket that binds RON2 are also conserved and indicate a functional constraint governing this essential step in invasion since a short RON2 peptide (RON2L) corresponding to the binding region on AMA1 is sufficient to compete with the native RON2 protein and inhibits invasion (Tonkin et.al, 2011). Therefore, developing small molecule inhibitors of this interaction offers a promising target opening a new arena for anti-malarial therapeutics drug design.
In collaboration with the Miller lab, a quantitative High Throughput Screen using the AlphScreen technology was developed using a recombinant his-tagged AMA1 and a biotinylated RON2 peptide. This fluorescent screen was assayed against the NIH Molecular Libraries Small Molecule Repository (MLSMR). Inhibition of this protein-protein interaction is the desired outcome of this assay. However, due the limitations of this AlphaScreen assay, a large number of artifacts were observed. An AlphaScreen counterscreen was run to identify the true inhibitors, triage compound activity, and weed out false positives.
NIH Chemical Genomics Center [NCGC]
NIH Molecular Libraries Probe Centers Network [MLPCN]
Assay Submitter (PI): Louis Miller, National Institute of Allergy and Infectious Disease (NIAID)
Two microliters of his-tagged AMA1 3D7 allele protein (final concentration 25 nM) was dispensed into a 1,536-well assay plate. Small molecules and positive control peptides were pin-transferred (23 nL or 46 nL) via Kalypsys pin-tool equipped with a 1,536-pin array, resulting in final compound and peptide concentration ranges of 91.5 nM - 57.2 µM, and 15.6 nM - 2.00 µM, respectively. Unlabeled RON2 peptide or R1 peptide ([…]) that specifically binds the 3D7 AMA1 was used as a positive control that inhibited the binding of RON2L to AMA1. After 15 minutes incubation, 1 uL of biotinylated RON2 peptide (final concentration 25 nM) or buffer were dispensed and the assay plate was incubated for an additional 30 minutes at room temperature and protected from light. This was followed by an addition of 1 uL mixture of donor and acceptor beads (10 ug/mL final concentrations for each). The plates were incubated for 30 min at room temperature and read using the EnVision(R) plate reader (PerkinElmer). Maximum inhibition response was normalized to the positive control signal while no inhibition response was normalized to the DMSO treated wells.
Potency means the concentration at half of the fitted maximal effect.

Row | Compound | activity change, negative = inhibition [%] | Potency
1 | COC(=O)c1ccc(OCC(O)CN(CCO)CC(O)Cn2ccc3ccccc32)cc1 (centres undefined) | 9.1 | –
2 | CC(=O)c1ccc(S(=O)(=O)NC2CC(=O)N(c3ccc4c(c3)OCCO4)C2)cc1 (centres undefined) | 5.8 | –
3 | O=C(CN1C(=O)NC2(CCCCCCC2)C1=O)NCc1ccc(F)cc1 | 2.43 | –
4 | CC(NC(=O)c1ccc(N2CCNCC2)c([N+](=O)[O-])c1)C12CC3CC(CC(C3)C1)C2 (centres undefined) | -12.1 | –
5 | CCCCN(C(=O)c1ccc(OC(F)(F)F)cc1)c1c(N)n(CCC)c(=O)[nH]c1=O | 5.06 | –
6 | CCCC1(C(=O)OC)NC(c2ccco2)C2C(=O)N(C)C(=O)C21 (centres undefined) | -5.83 | –
7 | CCCOc1cc(C)c(S(=O)(=O)n2nnc3ccccc32)cc1C | 7.11 | –
8 | O=S(=O)(Nc1cc(S(=O)(=O)N2CCOCC2)ccc1N1CCCC1)c1cccs1 | 21.9 | –
9 | COC(=O)c1ccc(NC(=O)CSc2nncc3ccc(OC)c(OC)c23)cc1 | -13.1 | –
10 | COCCN(CC(=O)Nc1ccccc1C)S(=O)(=O)c1ccc(S(=O)(=O)N2CCCC2)cc1 | 2.33 | –
11 | O=C(NCCOc1ccccc1F)Nc1ccc(Br)cc1 | -2.52 | –
12 | COc1ccccc1CN1CCN(C(=O)Cc2ccccc2)CC1 | -9.03 | –
13 | CCCCC(O)C1=C[N+](=O)CC=C1 (centres undefined) | 0 | –
14 | CCCCN(C(=O)c1nn(C)c(=O)c2ccccc12)c1c(N)n(CCC)c(=O)[nH]c1=O | -1.58 | –
15 | Cc1c(S(=O)(=O)NCc2ccccc2)c(=O)n(C)c(=O)n1C | 0.652 | –
16 | COCCN(C(=O)c1ccco1)c1nnc(-c2ccc(OC)cc2)s1 | 3.14 | –
17 | COc1ccc(N2CCN(C(=S)Nc3ccc(S(N)(=O)=O)cc3)CC2)cc1 | -9.14 | –
18 | O=C(CSc1nnc(-c2cccs2)n1Cc1ccccc1)N1CCc2ccccc2C1 | -1.23 | –
19 | Cc1nc([N+](=O)[O-])nn1C12CC3CC(CC(Br)(C3)C1)C2 | -0.205 | –
20 | CCOCCCN(C)C1CCN(C(=O)c2oc3ccccc3c2NC(=O)COc2cccc(C)c2)CC1 | -11.2 | –
21 | CCCC1CC(C)(C(=O)Cn2[nH]c(=O)ccc2=O)OC1=O (centres undefined) | 2.13 | –
22 | C=CCn1c(SCc2c(C(=O)OC)sc(N)c2C(=O)OC)nnc1-c1ccc(Cl)cc1 | 10.1 | –
23 | CC(C)(C)OC(=O)N1CCC(C(=O)Nc2cccc(C(=O)NCCc3ccccc3)c2)CC1 | 8.21 | –
24 | C=C1c2c(Cl)ccc(O)c2C(O)=C2C(=O)[C@]3(O)C(O)=C(C(N)=O)C(=O)[C@@H](N(C)C)[C@@H]3[C@@H](O)C12 (some centres undefined) | – | 1.41 µM (active)
25 | CC(C)C(=O)NCC(c1cccs1)S(=O)(=O)c1ccc(F)cc1 (centres undefined) | 20.5 | –

Row | Compound | activity change, negative = inhibition [%] | Potency
26 | CSc1nnc2c(n1)OC(c1cn(C)c3ccccc13)N(C(C)=O)c1ccccc1-2 (centres undefined) | 5.41 | –
27 | O=C(Nc1ccc2c(c1)nc1n2CCCCC1)c1cc(S(=O)(=O)N2CCOCC2)ccc1Cl | -0.329 | –
28 | CC12COC3(C(=O)Nc4ccc(Cl)cn4)CC1CCC32C (centres undefined) | 11.8 | –
29 | CCCCc1nc2c(=O)[nH]c3ccccc3c2o1 | 4.28 | –
30 | O=C(O)CCCN1C(=O)c2ccccc2Sc2ncccc21 | -0.796 | –
31 | Cc1ccc(-n2ncc(C(=O)NC3CC3)c2C2CCN(C(=O)OC(C)(C)C)CC2)c(C)c1 | 21.7 | –
32 | O=C(Nc1ccc(N2CCN(C(=O)c3cccs3)CC2)cc1)c1cccnc1Cl | -6.85 | –
33 | COc1ccc(C2(CNC(=O)C(c3ccccc3)c3ccccc3)CCOCC2)cc1OC | 1.8 | –
34 | OC(c1ccc(Cl)cc1)C(CN1CCOCC1)c1ccccc1 (centres undefined) | -4.17 | –
35 | Cc1ccc([N+](=O)[O-])c(OCCCNCC(C)O)c1 (centres undefined) | 2.5 | –
36 | O=C(CSc1nnc2ccc(-c3ccncc3)nn12)N1CCCCC1 | 18.5 | –
37 | COc1cccc(-n2c(=O)c3c(C)c(C(=O)N(C)C)sc3n(CC(=O)NCCc3ccc(OC)c(OC)c3)c2=O)c1 | 4.48 | –
38 | COc1nc(N(C)C)nc(N2CC(=O)N(CCNS(=O)(=O)c3ccc(C)cc3)C2=N)n1 | 4.54 | –
39 | CSc1c(SCc2ccccc2)cnn(Cc2ccccc2)c1=O | -9.7 | –
40 | CCOC(=O)C1=C(CC)Nc2ccccc2N=C1NC(=O)c1cccc(S(=O)(=O)N2CCCC2)c1 | -14.1 | –
41 | COc1ccc2occ(C(=O)c3ccc(N=C(C)N(C)C)cc3)c2c1 | -7.37 | –
42 | COc1ccc(CNC(=O)C[C@H]2C[C@H](C(=O)N3CCOCC3)[C@@]3(C)c4[nH]c5cc(CCC(=O)N(C)C)ccc5c4CCN3C2=O)cc1OC | 11.3 | –
43 | C=C1C2C[C@H](O)C(C)(C)[C@@]2(O)[C@H](O)C[C@]23C[C@@](C)(O)[C@H](CC[C@H]12)[C@H]3O (some centres undefined) | 6.34 | –
44 | Cc1ccc(CN2CC(C(=O)N3CCN(S(=O)(=O)c4ccccc4)CC3)CC2=O)cc1 (centres undefined) | 2.11 | –
45 | CCN(c1ccc(NC(=O)COC(=O)CCc2nc3ccccc3n2-c2ccccc2)cc1)C(C)C | – | 10 µM (active)
46 | Cc1ccc(C(=O)NCCc2nnc(SCC(=O)Nc3cccc(C(=O)O)c3)n2C)cc1 | 5.86 | –
47 | NC(=O)CCCC1=NS(=O)(=O)c2ccccc2N1 | 8.24 | –
48 | O=C(OCC#CCSc1nnc(-c2ccncc2)o1)c1sc2ccccc2c1Cl | 2.03 | –
49 | CSCc1cc(N2CCOCC2)nc(SCc2ccc(Cl)cc2Cl)n1 | -1.83 | –
